Assay results as given in the supplement of paper PMC8728848.
Shown is part of a subset that was picked to be rich in the strongest signals.

Legend:
Experiment in all cases: glycan array binding signal (z-score within array); higher = stronger binding
Settings in all cases: glycan notation: IUPAC condensed, linker removed
[1] = target: Fuc(a1-2)Gal(b1-3)GalNAc(a1-3)[Fuc(a1-2)]Gal(b1-4)GlcNAc
How it was run: (§1)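 Glycan array binding is given as a within-array Z-score, which can be read as non-binding when negative. The arrays, 3228 of them, came from the Consortium for Functional Glycomics database and were retained only where the protein sequence was available. Z-scores were averaged across arrays of the same protein sequence at different concentrations or buffers and across linkers.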

[2] = target: Fuc(a1-2)Gal(b1-4)Fuc(a1-3)]GlcNAc(b1-2)Man(a1-3)[Fuc(a1-2)Gal(b1-4)[Fuc(a1-3)]GlcNAc(b1-2)Man(a1-6)]Man(b1-4)GlcNAc(b1-4)GlcNAc
How it was run: as §1

[3] = target: Fuc(a1-2)Gal(b1-4)GlcNAc(b1-2)Man(a1-3)[Fuc(a1-2)Gal(b1-4)GlcNAc(b1-2)Man(a1-6)]Man(b1-4)GlcNAc(b1-4)[Fuc(a1-6)]GlcNAc
How it was run: as §1

[4] = target: Fuc(a1-2)Gal(b1-4)GlcNAc(b1-3)GalNAc
How it was run: as §1

[5] = target: Fuc(a1-2)Gal(b1-4)[Fuc(a1-3)]GlcNAc(b1-3)GalNAc
How it was run: as §1

[6] = target: Fuc(a1-2)[Gal(a1-3)]Gal(b1-3)GalNAc(b1-3)Gal(a1-4)Gal(b1-4)Glc
How it was run: as §1

[7] = target: Fuc(a1-2)[GalNAc(a1-3)]Gal
How it was run: as §1

[8] = target: Fuc(a1-2)[GalNAc(a1-3)]Gal(b1-4)[Fuc(a1-3)]GlcNAc(b1-3)GalNAc
How it was run: as §1

[9] = target: Fuc(a1-3)[Gal(b1-4)]GlcNAc(b1-2)Man(a1-3)[Fuc(a1-3)[Gal(b1-4)]GlcNAc(b1-2)Man(a1-6)]Man(b1-4)GlcNAc(b1-4)[Fuc(a1-6)]GlcNAc
How it was run: as §1

Gal(b1-2)Gal = target: Gal(b1-2)Gal
How it was run: as §1

Gal(b1-3)GlcNAc = target: Gal(b1-3)GlcNAc
How it was run: as §1

Gal(b1-3)GlcNAc(b1-2)Man = target: Gal(b1-3)GlcNAc(b1-2)Man
How it was run: as §1

[10] = target: Gal(b1-3)GlcNAc(b1-2)Man(a1-3)[Gal(b1-3)GlcNAc(b1-2)Man(a1-6)]Man(b1-4)GlcNAc(b1-4)GlcNAc
How it was run: as §1

[11] = target: Gal(b1-3)GlcNAc(b1-3)Gal(b1-4)Glc
How it was run: as §1

[12] = target: Gal(b1-3)[Fuc(a1-4)]GlcNAc(b1-3)Gal(b1-3)[Fuc(a1-4)]GlcNAc
How it was run: as §1

Gal(b1-4)GlcNAc(b1-2)Man = target: Gal(b1-4)GlcNAc(b1-2)Man
How it was run: as §1

[13] = target: Gal(b1-4)GlcNAc(b1-2)Man(a1-3)[Gal(b1-4)GlcNAc(b1-2)Man(a1-6)]Man(b1-4)GlcNAc(b1-4)GlcNAc
How it was run: as §1

[14] = target: Gal(b1-4)GlcNAc(b1-2)[Gal(b1-4)GlcNAc(b1-6)]Man(a1-6)[GlcNAc(b1-4)][Gal(b1-4)GlcNAc(b1-2)Man(a1-3)]Man(b1-4)GlcNAc(b1-4)GlcNAc
How it was run: as §1

[15] = target: Gal(b1-4)GlcNAc(b1-3)Gal(b1-4)GlcNAc
How it was run: as §1

[16] = target: Gal(b1-4)GlcNAc(b1-3)Gal(b1-4)GlcNAc(b1-3)Gal(b1-4)GlcNAc(b1-2)Man(a1-3)[Gal(b1-4)GlcNAc(b1-3)Gal(b1-4)GlcNAc(b1-3)Gal(b1-4)GlcNAc(b1-2)Man(a1-6)]Man(b1-4)GlcNAc(b1-4)GlcNAc
How it was run: as §1

[17] = target: Gal(b1-4)GlcNAc(b1-3)Gal(b1-4)GlcNAc(b1-3)Gal(b1-4)GlcNAc(b1-3)Gal(b1-4)GlcNAc(b1-3)Gal(b1-4)GlcNAc(b1-2)Man(a1-3)[Gal(b1-4)GlcNAc(b1-3)Gal(b1-4)GlcNAc(b1-3)Gal(b1-4)GlcNAc(b1-3)Gal(b1-4)GlcNAc(b1-3)Gal(b1-4)GlcNAc(b1-2)Man(a1-6)]Man(b1-4)GlcNAc(b1-4)[Fuc(a1-6)]GlcNAc
How it was run: as §1

Gal3S(b1-3)GlcNAc = target: Gal3S(b1-3)GlcNAc
How it was run: as §1

[18] = target: Gal3S(b1-3)[Fuc(a1-4)]GlcNAc
How it was run: as §1

Gal6S(b1-4)GlcNAc6S = target: Gal6S(b1-4)GlcNAc6S
How it was run: as §1

[19] = target: GlcNAc(a1-4)Gal(b1-4)GlcNAc(b1-3)Gal(b1-4)[Fuc(a1-3)]GlcNAc(b1-3)Gal(b1-4)[Fuc(a1-3)]GlcNAc
How it was run: as §1

[20] = target: GlcNAc(b1-2)[GlcNAc(b1-4)]Man(a1-3)[GlcNAc(b1-2)Man(a1-6)]Man(b1-4)GlcNAc(b1-4)GlcNAc
How it was run: as §1

[21] = target: GlcNAc(b1-3)Gal(b1-4)GlcNAc(b1-3)[GlcNAc(b1-3)Gal(b1-4)GlcNAc(b1-3)]GalNAc
How it was run: as §1

[22] = target: Kdn(a2-3)Gal(b1-4)[Fuc(a1-3)]GlcNAc
How it was run: as §1

[23] = target: Neu5Ac(a2-3)Gal(b1-3)GlcNAc(b1-3)Gal(b1-3)GlcNAc
How it was run: as §1

[24] = target: Neu5Ac(a2-3)Gal(b1-3)[Neu5Ac(a2-6)]GlcNAc(b1-3)[Fuc(a1-3)[Gal(b1-4)]GlcNAc(b1-6)]Gal(b1-4)Glc
How it was run: as §1

[25] = target: Neu5Ac(a2-3)Gal(b1-4)GlcNAc(b1-2)Man(a1-3)[Neu5Ac(a2-6)Gal(b1-4)GlcNAc(b1-2)Man(a1-6)]Man(b1-4)GlcNAc(b1-4)GlcNAc
How it was run: as §1

[26] = target: Neu5Ac(a2-3)Gal(b1-4)GlcNAc(b1-3)Gal(b1-3)GlcNAc
How it was run: as §1

[27] = target: Neu5Ac(a2-3)Gal(b1-4)GlcNAc(b1-3)Gal(b1-4)GlcNAc(b1-3)Gal(b1-4)GlcNAc(b1-2)Man(a1-3)[Neu5Ac(a2-3)Gal(b1-4)GlcNAc(b1-3)Gal(b1-4)GlcNAc(b1-3)Gal(b1-4)GlcNAc(b1-2)Man(a1-6)]GalNAc
How it was run: as §1

[28] = target: Neu5Ac(a2-3)Gal(b1-4)GlcNAc(b1-3)Gal(b1-4)GlcNAc(b1-3)[Neu5Ac(a2-3)Gal(b1-4)GlcNAc(b1-3)Gal(b1-4)GlcNAc(b1-6)]GalNAc
How it was run: as §1

[29] = target: Neu5Ac(a2-3)Gal(b1-4)GlcNAc(b1-3)[Neu5Ac(a2-3)Gal(b1-4)GlcNAc(b1-6)]GalNAc
How it was run: as §1

[30] = target: Neu5Ac(a2-3)Gal(b1-4)[Fuc(a1-3)]GlcNAc(b1-3)GalNAc
How it was run: as §1

[31] = target: Neu5Ac(a2-6)Gal(b1-4)GlcNAc(b1-2)Man(a1-3)[GlcNAc(b1-4)][Neu5Ac(a2-6)Gal(b1-4)GlcNAc(b1-2)Man(a1-6)]Man(b1-4)GlcNAc(b1-4)GlcNAc
How it was run: as §1

[32] = target: Neu5Ac(a2-6)Gal(b1-4)GlcNAc(b1-2)Man(a1-3)[Man(a1-6)]Man(b1-4)GlcNAc(b1-4)GlcNAc
How it was run: as §1

[33] = target: Neu5Ac(a2-6)Gal(b1-4)GlcNAc(b1-2)Man(a1-6)Man(b1-4)GlcNAc(b1-4)GlcNAc
How it was run: as §1

[34] = target: Neu5Ac(a2-6)Gal(b1-4)GlcNAc(b1-3)Gal(b1-4)GlcNAc(b1-3)Gal(b1-4)GlcNAc(b1-2)Man(a1-3)[Neu5Ac(a2-6)Gal(b1-4)GlcNAc(b1-3)Gal(b1-4)GlcNAc(b1-3)Gal(b1-4)GlcNAc(b1-2)Man(a1-6)]GalNAc
How it was run: as §1

B1: Epa20 (Candida glabrata) (protein)
chain: MGSSHHHHHHSSGLVPRGSHMASSNIPNNYPLGCSNKYSGHLPGLKMELYSYNYVNPRHPDPQNPGKLDQLYDPNLLGTYECFDSSYKDINYPRVGYKSKTLIGRSDGVSGILNFNFVPPWGCMPQKGQLPPAYNFKSNITLSNFTMILFGYFKPKISGNHIFSLHGDDLIYLNFGAGNAFDCCRQESSADNFGNYQAFSLWGINWEKKTLTVYLDMNTYYPIRIFYNNRDYQAIFNFSFKTEFDSSPVIDFQDYFFFLRDIDGGCPGEV
glycan array binding signal (z-score) [1]: -0.278 | glycan array binding signal (z-score) [2]: 3.16 | glycan array binding signal (z-score) [3]: -0.005 | glycan array binding signal (z-score) [4]: -0.072 | glycan array binding signal (z-score) [5]: 4.96 | glycan array binding signal (z-score) [6]: -0.067 | glycan array binding signal (z-score) [7]: -0.452 | glycan array binding signal (z-score) [8]: 3.14 | glycan array binding signal (z-score) [9]: 0.822 | glycan array binding signal (z-score) (Gal(b1-2)Gal): -0.763 | glycan array binding signal (z-score) (Gal(b1-3)GlcNAc): -0.446 | glycan array binding signal (z-score) (Gal(b1-3)GlcNAc(b1-2)Man): 0.049 | glycan array binding signal (z-score) [10]: 0.704 | glycan array binding signal (z-score) [11]: -0.669 | glycan array binding signal (z-score) [12]: -0.28 | glycan array binding signal (z-score) (Gal(b1-4)GlcNAc(b1-2)Man): -0.114 | glycan array binding signal (z-score) [13]: -0.534 | glycan array binding signal (z-score) [14]: -0.48 | glycan array binding signal (z-score) [15]: -0.384 | glycan array binding signal (z-score) [16]: 3.18 | glycan array binding signal (z-score) [17]: 6.07 | glycan array binding signal (z-score) (Gal3S(b1-3)GlcNAc): -0.241 | glycan array binding signal (z-score) [18]: 0.569 | glycan array binding signal (z-score) (Gal6S(b1-4)GlcNAc6S): 0.939 | glycan array binding signal (z-score) [19]: 0.435 | glycan array binding signal (z-score) [20]: -0.31 | glycan array binding signal (z-score) [21]: 0.532 | glycan array binding signal (z-score) [22]: 0.229 | glycan array binding signal (z-score) [23]: -0.76 | glycan array binding signal (z-score) [24]: 2.49 | glycan array binding signal (z-score) [25]: -0.493 | glycan array binding signal (z-score) [26]: -0.463 | glycan array binding signal (z-score) [27]: 2.75 | glycan array binding signal (z-score) [28]: 4.06 | glycan array binding signal (z-score) [29]: 2.82 | glycan array binding signal (z-score) [30]: 2.98 | glycan array binding signal (z-score) [31]: -0.397 | glycan array binding signal (z-score) [32]: 0.402 | glycan array binding signal (z-score) [33]: -0.108 | glycan array binding signal (z-score) [34]: 3.97
